Screens deposited in PubChem by National Center for Advancing Translational Sciences (NCATS).
Compounds with a hit are over-represented: about 18% of the library has one in this group of screens.
RORgamma inh – ROR gamma (mouse) transcription inhibition; P51450; Drosophila S2 Gal4-RORgamma UAS-luciferase reporter, 20 h; Potency, µM (highest dose often 53.6 µM), hits mostly inhibitors; 310,000 tested, 5.4% active; AID 2551; also: nearly all actives have a fitted effect of over 60% in size
Target sequence (P51450 whole entry, looked up, the tested form may be a part): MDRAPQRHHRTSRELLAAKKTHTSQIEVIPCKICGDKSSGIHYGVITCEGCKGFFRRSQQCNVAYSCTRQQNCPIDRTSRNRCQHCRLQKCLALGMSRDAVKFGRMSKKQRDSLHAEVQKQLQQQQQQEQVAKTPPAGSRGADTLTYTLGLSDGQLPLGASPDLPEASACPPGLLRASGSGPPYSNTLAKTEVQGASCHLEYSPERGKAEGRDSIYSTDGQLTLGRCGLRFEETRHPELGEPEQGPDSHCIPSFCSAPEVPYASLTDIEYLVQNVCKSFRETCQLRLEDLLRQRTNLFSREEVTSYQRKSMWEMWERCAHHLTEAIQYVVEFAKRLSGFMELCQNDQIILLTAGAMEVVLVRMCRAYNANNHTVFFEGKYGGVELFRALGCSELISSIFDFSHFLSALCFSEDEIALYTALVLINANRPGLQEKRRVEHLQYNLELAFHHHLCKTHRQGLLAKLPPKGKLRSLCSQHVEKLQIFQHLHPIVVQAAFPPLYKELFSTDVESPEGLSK
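Using a luciferase readout, inhibitors were identified by reduced reporter activity in Drosophila cells coexpressing a copper-inducible Gal4–ROR gamma fusion and UAS-driven Photinus luciferase, incubated 20 hr after 700 uM copper sulfate.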
LDHA inh – inhibitors of human lactate dehydrogenase A; AID 1347041; 480,000 tested, 0.15% active; activity change, % (values are at about 110 or 230 µM); purified LDHA, NADH/diaphorase-resazurin fluorescence; active compounds read low; P00338; in the data active = activity change below about -30%; inconclusive = mostly about -25% to -30%
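Resorufin fluorescence (ex540/em590), read at 0 and 20 min after diaphorase/resazurin addition, reports the NADH left after a 5 min room-temperature reaction of 2 nM human LDH5 with 0.06 mM NADH and 0.2 mM pyruvate.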
Gal4-VP16 FLuc – Gal4-VP16 reporter inhibition counter-screen. Drosophila S2 Gal4-VP16 UAS-luciferase, luminescence, 20 h. 310,000 tested, 3.5% active. Potency, µM (highest dose often 53.6 µM), actives largely listed as inhibitors. AID 2546;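 also: Gal4-VP16 expression switched on by copper sulfate through the metallothionein promoter; nearly all actives have a fitted effect of over 50% in size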
TDP1 cell CPT – DT40-hTDP1 cell growth loss with CPT; chicken DT40 Tdp1-/-;hTDP1 cells + 20 nM CPT, ATP luminescence, 48 h; 420,000 tested, 12% active; Potency, µM (highest dose often 46.2 µM), usual class: inhibitors; AID 686979; also: nearly all actives have a fitted effect of over 55% in size
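Chicken DT40 Tdp1-/- cells complemented with human TDP1, 400 cells/well, exposed to compounds plus 20 nM camptothecin for at least 48 h at 37 C; viability read as ATP content by CellTiter-Glo luminescence.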
DT40 TDP1 no CPT – qHTS for Inhibitors of human tyrosyl-DNA phosphodiesterase 1 (TDP1): qHTS in cells in absence of CPT | DT40 Tdp1-/- hTDP1 cells, no CPT, ATP luminescence, 48 h | Potency, µM (top dose mostly 46.2 µM), most hits filed as inhibitors | 420,000 tested, 15% active; also: nearly all actives have a fitted effect of over 55% in size
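Chicken DT40 Tdp1-/- cells complemented with human TDP1, screened without camptothecin (DMSO vehicle only), 400 cells/well. Compounds pin-transferred, cells incubated at 37 °C for at least 48 hr. Growth read as ATP-dependent luminescence (CellTiter-Glo, 30 min at RT).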
IL-1B inflam inh – inhibitors of inflammasome signaling (IL-1 beta secretion); activity change, % at 57.5 µM; AID 743279; THP-1 LPS/ATP IL-1B secretion, AlphaLISA, 16 h; active compounds read low; 360,000 tested, 4.7% active; in the data active = activity change below about -50%; inconclusive = mostly about -30% to -49%
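THP-1 cells pretreated 1 hr with compounds (up to 57.5 uM final), then stimulated with LPS (250 ng/mL final) plus ATP (1.25 mM final); secreted IL-1B measured by AlphaLISA after 16 hr, decreased signal indicating inhibition.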
A number is an active result; n = inactive; u = inconclusive; x = no result given; [ ] = dose if it differs, or a comment. Unless noted, calls follow the shape of the dose curve; as a rule, active = well fitted curve in the direction sought with a large enough effect; inconclusive = small, poorly fitted or top-dose-only effect, or another doubt; inactive = no such curve, though single readings can be large; an effect the other way counts as inactive or inconclusive.

SMILES	RORgamma inh	LDHA inh	Gal4-VP16 FLuc	TDP1 cell CPT	DT40 TDP1 no CPT	IL-1B inflam inh
Oc1ccccc1Nc1nc(-c2ccccc2)c2cc(Cl)ccc2n1	x	n	x	u	u	x
Cc1c(-c2ccccc2)oc2c(C(=O)N3CCN(CC(=O)NC(C)(C)C)CC3)cccc2c1=O	x	n	x	x	x	x
O=C(CCCCn1c(=O)c2ccccc2n(Cc2ccc(Cl)cc2)c1=O)NCc1ccco1	n	n	n	u	16µM	n
Cc1ccc(S(=O)(=O)c2nc(S(=O)(=O)c3ccc(C)cc3)c(NCCCOC(C)C)s2)cc1	x	n	x	u	16.4µM	x
Cc1ccnc(SCCn2c(N3CCN(CCO)CC3)nc3c2c(=O)n(C)c(=O)n3C)n1	x	n	x	x	x	x
COc1ccccc1NC(=O)CSc1n[nH]c(-c2ccco2)n1	x	n	x	n	n	n
O=C(O)CCCC(=O)Nc1ccc(C(=O)N2CCCCCC2)cc1	x	n	x	x	x	x
Cc1nn(Cc2ccc(F)cc2Cl)c(C)c1[N+](=O)[O-]	n	n	n	n	n	n
COc1cccc(OCC(Cn2c(C)nc3ccccc32)OC(C)=O)c1 (configuration not stated)	n	n	n[10 µM]	u	8.2µM	n
COc1ccc(-c2nc(CN3CCN(Cc4cccc(Cl)c4)CC3)c(C)o2)cc1	11.2µM	n	u	u	u	n
COc1ccc(CC(=O)N2N=C(c3ccccc3)CC2(O)C(F)(F)F)cc1 (configuration not stated)	x	n	x	x	x	x
CCOC(=O)N1CCN(C(=S)NC(=O)c2ccc(F)c(F)c2)CC1	0.631µM	n	1µM	u	14.6µM	n
Cc1nccn1CCCN1C(=O)OC2(CCCCC2)C1(C)O (configuration not stated)	n	n	n	u	21µM	n
CC(=O)Nc1cccc(-c2ccnc3c2CC(C)(C(=O)Nc2cccc(C(C)=O)c2)O3)c1 (configuration not stated)	x	n	x	5.8µM	6.5µM	n
COc1ccc(CN(C(=O)CSc2nnc(-c3ccc(F)cc3)o2)c2ccc(F)cc2)cc1	n	n	n	23µM	21µM	n
O=C1[C@H]2C(c3ccccc3)=NN(c3ccccc3)[C@H]2C(=O)N1c1ccccc1	n	n	n	n	n	n
COCCn1c(C)cc(C(=O)COC(=O)c2ccc([N+](=O)[O-])o2)c1C	13µM	n	n	u	n	n
Cc1ccc(-c2cc(C(=O)Nc3ccccc3C(N)=O)c3ccccc3n2)o1	x	n	x	14.6µM	10.3µM	n
CC1=C(C(=O)OC(C)C)C(c2cn(-c3ccccc3)nc2-c2cccs2)NC(=O)N1 (configuration not stated)	n	n	n	u	23µM	n
NC(=O)c1nsc(C(=O)N(Cc2cccnc2)C(C(=O)NCc2ccc(F)cc2)c2ccc(F)cc2)c1N (configuration not stated)	u	n	n	n	n	-55.4
O=C(Nc1ccc(F)cc1F)C1CC2CCC1C2 (configuration not stated)	x	n	x	x	x	x
Cc1cc(NC(=S)Nc2ccccc2)ccc1Br	10µM	n	u	n	n	n
Cc1oc(-c2cccc(Br)c2)nc1Cn1c(SCc2cccc(F)c2)nc2cccnc21	x	n	x	u	21µM	x
COc1ccc(Oc2c(C)oc3cc(OCC(=O)NCc4ccco4)ccc3c2=O)cc1	x	n	x	x	x	x
O=C(c1cccn1-c1nnc(N2CCCC2)s1)N1CCN(c2ccc(Cl)cc2)CC1	x	n	x	21µM	23µM	x
SMILES	RORgamma inh	LDHA inh	Gal4-VP16 FLuc	TDP1 cell CPT	DT40 TDP1 no CPT	IL-1B inflam inh
CCCc1c(C(=O)N/N=C(\C)c2ccc(CC(C)C)cc2)nnn1-c1nonc1N	x	n	x	12µM	6.5µM	n
CC1(C)Cc2nc3sc4c(NCCO)ncnc4c3cc2CS1	4µM	n	u	u	21µM	n
CC(=O)c1ccc(NC(=O)c2nc(-c3ccccc3)n(-c3ccccc3Cl)n2)cc1	x	n	x	26µM	18µM	x
COc1ccc(NC(=S)N(CCCN2CCOCC2)Cc2cn(C)c3ccccc23)cc1OC	n	n	n	n	u	n
CC(NC(=O)CSc1nnc(COc2ccccc2Cl)n1C)c1cccc2ccccc12 (configuration not stated)	x	n	x	x	x	x
Cc1ccc(Nc2nnc(SCc3cc(=O)n4cc(C)ccc4n3)s2)cc1	n	n	n	u	n	n
COc1ccc(CN(C)Cc2cc(=O)oc3ccc(C)cc23)cc1	x	n	x	x	x	x
Brc1ccc(OCc2ccccc2)c(CNCC2CCCO2)c1 (configuration not stated)	n	n	n	u	18µM	n
Clc1ccccc1-c1nc2ccccc2c2nc3ccccc3n12	n	n	20µM	u	13µM	n
O=C(C1CCC(Cn2c(=O)c3sccc3n(Cc3ccc(F)cc3)c2=O)CC1)N1CCOCC1 (configuration not stated)	x	n	x	23.1µM	18.4µM	x
O=[N+]([O-])c1cccc(-c2ccc(/C=N/Nc3nc(N4CCCCC4)nc(N4CCCCC4)n3)o2)c1	10µM	n	n	u	u	n
O=C1c2ccccc2C(O)N1CCN1CCOCC1 (configuration not stated)	n	n	n	n	n	n
CCc1ccccc1NC(=O)CN1CCN(C(=O)CN(C)Cc2cnn(-c3ccccc3)c2)CC1	x	n	x	x	x	x
COc1ccc(-c2csc(NC(=O)CCS(=O)(=O)c3ccccc3)n2)c(OC)c1	u	n	n	u	8.2µM	-87.6
O=C(NCCCN1CCOCC1)c1cc2c([nH]c3ccccc32)c(-c2cccc(Br)c2)n1	n	n	u	8.2µM	8.2µM	-73
CCOC(=O)C1CCN(C2=NC(=O)/C(=C/c3ccc(OC)c(OC)c3)S2)CC1	n	n	n	n	u	n
Cc1ccccc1-c1cc2nc(NCc3ccccc3)n(C)c(=O)c2s1	x	n	x	9.2µM	u	n
CNC(=O)NC(=O)CN(C)Cc1ccccc1C(F)(F)F	x	n	x	x	x	x
O=C(c1ccccc1Br)N1CCC(c2nc3ccccc3s2)CC1	n	n	n	u	29µM	n
CCOc1ccc(C(F)(F)F)cc1NC(=O)c1ccc(OC)c([N+](=O)[O-])c1	n	n	n	n	n	n
CCn1c(C)nc2cc(C(=O)N/N=C(\C)c3ccc(OC)cc3O)ccc21	1µM	n	2.8µM	9.2µM	10µM	n
O=C(NCCCc1nc2ccccc2n1Cc1ccc(F)cc1)C1CCCCC1	x	n	x	u	26µM	x
COc1ccc(C(=O)N(CC(=O)Nc2sc(C)c(C)c2C(N)=O)C2CCCC2)cc1	n	n	n	u	u	n
O=C(CN1CCN(C(=O)c2cc3ccccc3[nH]2)CC1)N1CCCCCC1	x	n	x	x	x	x
Cc1cc(C)cc(-n2ccnc2SCC(=O)Nc2nnc(C)s2)c1	x	n	x	4.1µM	3.3µM	x
CCCCNc1nc(-c2ccc(NS(C)(=O)=O)cc2)cs1	x	n	x	x	x	x
COc1ccc(N(C)S(=O)(=O)c2cccc(C(=O)Nc3ccc(OC)nc3)c2)cc1	u	x	n	x	x	x
O=C(Cn1c(=O)n2nc(-c3cccc(F)c3)nc2c2ccccc21)NCc1ccc(Cl)cc1	x	n	x	n	n	x
O=C(CN1CCCc2c(F)cc(F)cc21)Nc1cccc2nsnc12	x	n	x	x	x	x
Cc1cccc(/C=C2\Sc3ccc(C(=O)N4CCOCC4)cc3N(C)C2=O)c1	n	n	n	u	u	n
